Tb PYK inh: T. brucei pyruvate kinase inhibition | TbPYK enzyme, Kinase-Glo Plus ATP luminescence, 45 min | AID 624173 | 410,000 compounds, 0.12% hits | Potency, µM (top dose mostly 76.8 µM), for the others: top-dose activity, negative = inhibition, actives largely listed as inhibitors; also: potency is read from the fitted curve at half-maximal effect; nearly all actives have a fitted effect of over 50% in size
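Screened from lowest to highest concentration, compounds were pinned into TbPYK/substrate mixtures, and ADP (130 uM final) was added. Plates sat at room temperature for 45 min prior to Kinase-Glo Plus detection by luminescence.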
Sm TGR inh: inhibitors of Schistosoma mansoni thioredoxin glutathione reductase; purified TGR, DTNB reduction, TNB absorbance 405 nm; Potency, µM (series often up to 114 µM), inactives show top-dose activity change, negative = inhibition, actives largely listed as inhibitors; 360,000 compounds, 3% hits; AID 485364; also: potency is read from the fitted curve at half-maximal effect; nearly all actives have a fitted effect of over 60% in size
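TGR 20 nM + NADPH 100 uM (dispensed conc.), cpd preinc 15 min RT; start with NADPH (500 uM addition) then DTNB (15 mM addition). Kinetic TNB absorbance, 405 nm filter. Four-parameter Hill fit across titration.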
Giardia FBPA inh: inhibitors of Giardia lamblia fructose-1,6-bisphosphate aldolase; A8B2U2; purified Giardia FBPA; Potency, µM (series often up to 59.6 µM), for inactives: at the top dose activity, negative = inhibition, usual class: inhibitors; 290,000 compounds, 0.71% hits; AID 2451; also: potency is read from the fitted curve at half-maximal effect; nearly all actives have a fitted effect of over 55% in size
Target sequence (A8B2U2 whole entry, looked up): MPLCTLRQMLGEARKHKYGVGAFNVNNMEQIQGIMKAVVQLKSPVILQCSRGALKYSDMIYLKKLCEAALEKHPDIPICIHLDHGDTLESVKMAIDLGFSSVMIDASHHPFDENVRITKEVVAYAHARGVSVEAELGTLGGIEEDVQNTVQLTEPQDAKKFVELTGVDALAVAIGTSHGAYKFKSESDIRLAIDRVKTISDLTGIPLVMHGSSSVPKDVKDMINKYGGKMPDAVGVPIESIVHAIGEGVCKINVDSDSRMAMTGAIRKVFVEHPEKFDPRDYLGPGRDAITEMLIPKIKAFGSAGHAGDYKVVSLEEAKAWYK
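Giardia FBPA (40 nM reagent) was preincubated 10 min at RT with compound (up to 57.5 uM final), then substrate plus GAPDH/TPI/NAD/arsenate coupling system with diaphorase/resazurin was added; resorufin fluorescence (525/598 nm) was read after 20 min.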
FMDV antiviral: foot and mouth disease virus antiviral activity | Potency, µM (top dose mostly 57.9 µM), inactives show at the top dose activity change, negative = inhibition, hits mostly inhibitors | AID 1159524 | 410,000 compounds, 1.2% hits | FMDV antiviral cell-based qHTS; calls by dose curve; tested in HEK293T cells; also: read-out not given here; potency is read from the fitted curve at half-maximal effect; nearly all actives have a fitted effect of over 45% in size
HCMV inh: inhibitors of human cytomegalovirus | HFF cells, HCMV-luciferase reporter, 72 h; stronger effect = lower value | 410,000 compounds, 4.5% hits | activity change, negative = inhibition, % at 57.5 µM | AID 1259415; in the data active = activity change below about -60%; inconclusive = no clear call, values can overlap the other calls; inactive = above about -39%
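Inhibition of viral replication was scored as loss of reporter luminescence in HFFs infected with HCMV-luciferase (MOI 1 PFU/cell) for 72 h; compounds tested at 2 doses, normalized to buffer and Salinomycin controls.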
RE007 growth inh: less growth of the S. pombe RE007 Vpr strain; S. pombe RE007 Vpr strain, BacTiter-Glo ATP luminescence, 24 h; Potency, µM (doses to about 92.2 µM), for the others: top-dose activity change, negative = less growth, hits mostly inhibitors; 360,000 compounds, 0.21% hits; AID 651644; active = well fitted falling curve with a large enough effect; inconclusive = small, poorly fitted or top-dose-only effect; inactive = no such curve, though single readings can be large or run the other way; also: potency is read from the fitted curve at half-maximal effect; nearly all actives have a fitted effect of over 50% in size
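Fission yeast RE007 carrying one integrated HIV-1 vpr copy, seeded at OD 0.01 in PMG+AL medium with 23 nL pinned compound. Grown 24 h at 30 degrees; viability read by BacTiter-Glo luminescence after 5 min.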
* hit, by the source's call; ? = inconclusive; / = not tested or not shown; [ ] = remark or other dose. Sampled rows, rich in hits. Any-hit rate of the full collection: about 7.7%. Unless noted, calls follow the shape of the dose curve; as a rule, active = well fitted curve in the direction sought with a large enough effect; inconclusive = small, poorly fitted or top-dose-only effect, or another doubt; inactive = no such curve, though single readings can be large; an effect the other way counts as inactive or inconclusive. % is scaled to controls: 0 for no effect and ±100 for the full control effect.

SMILES | Tb PYK inh | Sm TGR inh | Giardia FBPA inh | FMDV antiviral | HCMV inh | RE007 growth inh
O=C(NC1=NC2CCCCC2N1)c1ccccc1 (stereo not given) | -3.1% | -4.2% | 4.0% | 12.6µM* | -5.5 | 1.9%
Cc1cc(=O)[nH]c(SCC(=O)C23CC4CC(CC(C4)C2)C3)c1C#N | -14.7% | 15.8µM* | -2.7% | -10.2% | 13.0 | -19.0%
CC1CCCCN1C(=O)Cn1c(=O)n(-c2ccc(Cl)cc2)c(=O)c2c3c(sc21)CCC3 (stereo not given) | -2.1% | 2.6% | / | 1.0% | -16.2 | /
C=CC[C@H](N)C(=O)O | / | / | -2.0% | / | / | /
CCCNCCC(c1ccco1)c1ccccc1OC (stereo not given) | 2.1% | -8.3% | -13.9% | -4.8% | -20.5 | -7.6%
COc1ccccc1CCn1cnc(-c2ccccc2F)c1CC(C)C | / | / | / | / | -83.5* | /
CCCCC1=CC2=CC(=O)C(C)(OC(=O)CC)C(=O)C2=CN1CCc1c[nH]c2ccccc12 (stereo not given) | 2.0% | 44.7µM* | ? | -7.0% | 4.4 | -12.7%
Cc1ccc(NC(=O)NC2CCCCCCC2)cc1C | 1.7% | 0.0% | / | 11.7% | -84.5* | 30.2%
CCC(=O)N1CCc2cc(Br)cc(S(=O)(=O)N3CCCC(C(=O)Nc4cccc(Cl)c4C)C3)c21 (stereo not given) | 7.3% | 5.3% | / | -24.1% | -4.3 | /
CN1CCN(C2=C(Cl)C(=O)N(CCc3ccccc3)C2=O)CC1 | -0.5% | ? | -1.2% | 21.4% | -68.4* | 8.2%
Cc1ccc(CSc2nc3c(c(=O)[nH]2)C(c2cccc(F)c2F)CC(=O)N3)cc1 (stereo not given) | 3.1% | -0.6% | / | -7.9% | -24.4 | /
CCCCN(CC)C(=O)C1CCCN(c2ncnc3c2nc2n3CCCCC2)C1 (stereo not given) | 0.0% | 5.2% | / | -29.7% | -4.6 | /
CCC(=O)Nc1ccc2c(c1)nc1n2CCN(C2CCCCC2)C1 | -0.2% | ? | -29.9% | 56.9% | 22.5 | -17.9%
O=[N+]([O-])c1cc(-c2ccc(/C=N/n3cnnc3)o2)ccc1Cl | -1.6% | -22.8% | 2.8% | -8.1% | ? | -2.5%
O=C1NC(=S)N(c2ccc(F)cc2)C(=O)/C1=C\c1ccoc1 | ? | 31.6µM* | ? | -7.9% | / | -4.8%
Cc1ccc(C)c(NC(=O)c2cc(S(=O)(=O)N3CCCCCC3)ccc2F)c1 | -3.2% | -2.3% | / | -1.1% | -20.8 | /
CCOC(=O)/C(=C/c1c(C)n(C)c2ccc([N+](=O)[O-])cc12)C(C)=O | 3.4% | -12.5% | -26.0% | 12.6µM* | -85.4* | 3.2%
COc1ccc2c(c1)C(c1ccc(C)cc1)CC(=O)O2 (stereo not given) | / | / | 2.7%[89.2 µM] | / | / | /
CCOC(=O)c1nnc(-c2cccs2)nc1Oc1ccccc1C(=O)OC | -0.5% | ? | -11.3% | ? | 103.0 | -7.6%
Cc1csc(CNC(=O)CC2C(=O)NCCN2Cc2ccc(F)cc2Cl)n1 (stereo not given) | -10.1% | 6.7% | / | -16.4% | 71.8 | 0.3%
CC1CC(C)(C)CC2(C1)NC(=O)N(CC(=O)N1CCN(Cc3ccc(C#N)cc3)CC1)C2=O (stereo not given) | -1.8% | -2.9% | / | ? | -84.2* | 6.1%
Cc1cccc(-n2c(C)nc3ccccc3c2=O)c1C | 2.0% | 17.0% | 0.8% | -24.6% | -76.4* | 17.2%
NNC(=O)c1cccc(COc2ccc3c(c2)CCC3)c1 | -0.7% | 14.5% | -3.0% | 12.6µM* | 64.5 | -5.7%
O=[N+]([O-])c1ccc(N(CCO)CCO)c2c1no[n+]2[O-] | -22.6% | / | / | ? | -99.0* | -18.0%
CCn1cc(C(=O)NCc2cccc(C(F)(F)F)c2)c(=O)c2ccc(C)nc21 | -5.0% | -12.7% | 8.6% | -24.7% | -69.4* | -1.7%
CCOC(=O)C1=C(CN2CCSCC2)NC(=O)NC1c1ccc2c(c1)OCO2 (stereo not given) | -2.0% | 4.0% | -4.1% | -21.1% | -29.1 | -12.5%
